The test has as its system NCI-H1944. The test is described as follows: normalised cell viability (NPI; 0 = phenylarsine oxide control, 1 = DMSO control) (fraction of DMSO control); NCI-H1944 is a non-small cell lung cancer line; higher = more viable cells (less compound toxicity). The conditions noted are these: 6 days.
Setting [1] is: glucocorticoid arm: hydrocortisone 2.75 uM co-treatment, compound 1 µM.
[2] abbreviates: glucocorticoid arm: hydrocortisone 2.75 uM co-treatment, compound 5 µM.
Where [3] appears, read: glucocorticoid arm: hydrocortisone 2.75 uM pre-treated 2 days and continued, compound 1 µM.
The mark [4] stands for this setting: glucocorticoid arm: hydrocortisone 2.75 uM pre-treated 2 days and continued, compound 5 µM.
[5] abbreviates: glucocorticoid arm: vehicle, compound 1 µM.
[6] abbreviates: glucocorticoid arm: vehicle, compound 5 µM.

Where a name gives a salt, the structure may show the parent alone. ± gives the standard deviation of the averaged measurements. Whole data set: some 1,900 compounds, median “normalised cell viability (NPI; 0 = phenylarsine oxide control, 1 = DMSO control)” near 1, cut for the lowest 2% near 0.039. Many of the other results were omitted from the sample, so the lowest values are more common in it than they were.
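Note: CTB read-out in 384-well plates, triplicate wells, NPI normalised per plate against 1 µM phenylarsine oxide (0) and 0.1% DMSO (1) controls.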

Regarding `CCCN(CCc1ccccc1)C1CCc2c(O)cccc2C1` (racemic) [(±)-PPHT hydrochloride], the normalised cell viability is 0.986 ± 0.011 under setting [1]; 0.969 ± 0.03 under setting [2]; 1.05 ± 0.078 under setting [3]; 0.966 ± 0.02 under setting [4]; 1.007 ± 0.0058 under setting [5]; 1.003 ± 0.0058 under setting [6].
With `Cl.N[C@@H](CCC(=O)O)C(=O)O` [L-Glutamic acid hydrochloride], the normalised cell viability came to 1.013 ± 0.0058 under setting [1]; 1 ± 0.029 under setting [2]; 1.013 ± 0.0058 under setting [3]; 0.989 ± 0.027 under setting [4]; 1.023 ± 0.0058 under setting [5]; 1.02 ± 0.01 under setting [6].
Regarding `Clc1ccc(C(c2ccc(Cl)cc2)[n+]2ccn(CC(OCc3ccc(Cl)cc3Cl)c3ccc(Cl)cc3Cl)c2)cc1` (stereo unspecified) [Calmidazolium chloride], the normalised cell viability is 0.974 ± 0.035 under setting [1]; 0.00138 ± 0.00076 under setting [2]; 0.993 ± 0.012 under setting [3]; -0.000224 ± 0.0015 under setting [4]; 1.002 ± 0.0072 under setting [5]; 0.00119 ± 0.00017 under setting [6].
For the compound `CN(CC[C@@H](Oc1ccc(C(F)(F)F)cc1)c1ccccc1)CC(=O)[O-].[Li+]`, the normalised cell viability is, setting by setting: under setting [1], 0.992 ± 0.0046; under setting [2], 0.989 ± 0.011; under setting [3], 0.99 ± 0.014; under setting [4], 0.998 ± 0.018; under setting [5], 0.979 ± 0.016; under setting [6], 0.9777 ± 0.0035.
As to `NCCC[C@](N)(C(=O)O)C(F)F` (racemic) [DL-alpha-Difluoromethylornithine hydrochloride], the normalised cell viability stood at 0.9853 ± 0.0063 under setting [1]; 0.923 ± 0.021 under setting [2]; 0.9873 ± 0.0064 under setting [3]; 0.932 ± 0.011 under setting [4]; 0.9863 ± 0.0055 under setting [5]; 0.9817 ± 0.0032 under setting [6].
Consider `O=C(CCCN1C(=O)c2cccc3cccc(c23)C1=O)NO` [Nullscript], for which the normalised cell viability came out at 0.981 ± 0.011 under setting [1]; 0.961 ± 0.029 under setting [2]; 1 ± 0.012 under setting [3]; 0.987 ± 0.018 under setting [4]; 1 ± 0.0082 under setting [5]; 1.01 ± 0.014 under setting [6].
In the case of `c1cc(CN2CCCNCCNCCCNCC2)ccc1CN1CCCNCCNCCCNCC1` [Plerixafor], the normalised cell viability was 1 ± 0.018 under setting [1]; 1 ± 0.017 under setting [2]; 1.01 ± 0.011 under setting [3]; 0.996 ± 0.016 under setting [4]; 1.006 ± 0.0063 under setting [5]; 1.01 ± 0.013 under setting [6].
With `CNCc1ccc(-c2[nH]c3cc(F)cc4c3c2CCNC4=O)cc1`, the normalised cell viability by setting is: under setting [1], 0.982 ± 0.0036; under setting [2], 1 ± 0.071; under setting [3], 0.968 ± 0.0095; under setting [4], 1.01 ± 0.022; under setting [5], 0.989 ± 0.013; under setting [6], 0.948 ± 0.022.
Consider `CCCCc1nc2cc(/C=C/C(=O)NO)ccc2n1CCN(CC)CC` [Pracinostat (SB939)], for which the normalised cell viability runs as follows: under setting [1], 0.9753 ± 0.004; under setting [2], 0.00959 ± 0.0058; under setting [3], 1 ± 0.0095; under setting [4], 0.0658 ± 0.0071; under setting [5], 0.686 ± 0.077; under setting [6], 0.000852 ± 0.0004.
Consider `Nc1ncnc2c1c(-c1cccc(OCc3ccccc3)c1)cn2C1CC(CN2CCC2)C1` (stereo unspecified), for which the normalised cell viability under setting [1] was 0.457 ± 0.025; the normalised cell viability under setting [2] was found to be 0.366 ± 0.021; the normalised cell viability under setting [3] stood at 0.596 ± 0.0046; the normalised cell viability under setting [4] stood at 0.436 ± 0.062; the normalised cell viability under setting [5] is 0.939 ± 0.013; the normalised cell viability under setting [6] came out at 0.776 ± 0.039.
As for `O=C(NCCO)c1ccc2c(c1)nc(Nc1cccc(Cl)c1)c1ccncc12` [CK2 Inhibitor 2], the normalised cell viability runs as follows: under setting [1], 1.02 ± 0.022; under setting [2], 0.854 ± 0.028; under setting [3], 1.03 ± 0.015; under setting [4], 1.07 ± 0.021; under setting [5], 1.001 ± 0.0081; under setting [6], 0.567 ± 0.033.
For the compound `CC(=O)[C@]1(O)Cc2c(O)c3c(c(O)c2[C@@H](O[C@H]2C[C@H](N)[C@H](O)[C@H](C)O2)C1)C(=O)c1ccccc1C3=O` [Idarubicin hydrochloride], the normalised cell viability runs as follows: under setting [1], 0.00497 ± 0.00094; under setting [2], 0.0017 ± 0.0005; under setting [3], 0.00532 ± 0.0009; under setting [4], 0.024 ± 0.0063; under setting [5], 0.00471 ± 0.00071; under setting [6], 0.00231 ± 0.00037.
For `COc1cccc2c1C(=O)c1c(O)c3c(c(O)c1C2=O)C[C@@](O)(C(=O)CO)C[C@@H]3O[C@H]1C[C@H](N)[C@H](O)[C@H](C)O1` [Doxorubicin hydrochloride; 4'-Epiadriamycin; Doxorubicin HCl], the normalised cell viability by setting is: under setting [1], 0.454 ± 0.36; under setting [2], 0.288 ± 0.3; under setting [3], 0.754 ± 0.26; under setting [4], 0.484 ± 0.48; under setting [5], 0.178 ± 0.17; under setting [6], 0.129 ± 0.14.
For the compound `COc1cccc2c1C(=O)c1c(O)c3c(c(O)c1C2=O)C[C@@](O)(C(C)=O)C[C@@H]3O[C@H]1C[C@H](N)[C@H](O)[C@H](C)O1` [Daunorubicin hydrochloride; Daunorubicin HCl], the normalised cell viability was found to be 0.0398 ± 0.0066 under setting [1]; 1.05 ± 0.011 under setting [2]; 0.587 ± 0.027 under setting [3]; 1.013 ± 0.0058 under setting [4]; 0.0031 ± 0.0017 under setting [5]; 1.007 ± 0.0058 under setting [6].
For the compound `CCCCC(=O)OCC(=O)[C@]1(O)Cc2c(O)c3c(c(O)c2[C@@H](O[C@H]2C[C@H](NC(=O)C(F)(F)F)[C@H](O)[C@H](C)O2)C1)C(=O)c1c(OC)cccc1C3=O` [Valrubicin], the normalised cell viability was determined as 0.665 ± 0.04 under setting [1]; 0.868 ± 0.016 under setting [2]; 0.973 ± 0.016 under setting [3]; 0.982 ± 0.017 under setting [4]; 0.228 ± 0.017 under setting [5]; 0.374 ± 0.0045 under setting [6].
As to `CC(=O)[C@]1(O)Cc2c(O)c3c(c(O)c2[C@@H](O[C@H]2C[C@H](N)[C@H](O)[C@H](C)O2)C1)C(=O)c1ccccc1C3=O` [Idarubicin hydrochloride; Idarubicin; 4-DMD HCl], the normalised cell viability worked out at 0.0183 ± 0.0037 under setting [1]; 1.06 ± 0.026 under setting [2]; 0.0494 ± 0.0094 under setting [3]; 1.033 ± 0.0058 under setting [4]; 0.00163 ± 0.00068 under setting [5]; 1.006 ± 0.0075 under setting [6].

Source of the values: the supplement of paper PMC8285479.
